Assay results published in the supplement of paper PMC6555819.

What was measured:
Experiment in all cases: PBM binding z-score (relative to random genomic background probes); higher = stronger binding; sequences stand for … in GC…GCGATTGACAGCGTAGAATGAAGG
[1] = tested on: RARb homodimer (NR concentration 270 nM)
How it was run: (§1)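 The probes on custom Agilent 4×180K protein-binding microarrays were double-stranded, with 34-nt variable regions bearing direct-repeat seeds, single-nucleotide variants, half-site ablations and random human genomic background sequences. Incubation lasted 1 h with ligand-free nuclear receptor dimers in PBS pH 7.4, 2% milk, 0.02% Triton X-100, 1 mM DTT, 0.2 mg/mL BSA and 0.4 mg/ml salmon testes DNA. Antibodies against each partner (one per run) detected bound dimers, and fluorescence scans were regression-normalized. Binding z-scores take the random background probes as reference.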

[2] = tested on: RARg:RXRa (NR concentration 270 nM, RXRa partner concentration 90 nM)
How it was run: as §1

[3] = tested on: RARg homodimer (NR concentration 270 nM)
How it was run: as §1

[4] = tested on: RXRa DBDmut IVT, anti-RXR (DBD mutation: RXRa K156A/R161A, NR concentration 90 nM)
How it was run: as §1

[5] = tested on: RXRa homodimer (NR concentration 180 nM)
How it was run: as §1

[6] = tested on: THRa:RXRa (NR concentration 90 nM, RXRa partner concentration 90 nM)
How it was run: as §1

[7] = tested on: THRa homodimer (NR concentration 90 nM)
How it was run: as §1

[8] = tested on: VDR homodimer (NR concentration 270 nM)
How it was run: as §1

Row | Sequence | PBM binding z-score [1] | PBM binding z-score [2] | PBM binding z-score [3] | PBM binding z-score [4] | PBM binding z-score [5] | PBM binding z-score [6] | PBM binding z-score [7] | PBM binding z-score [8]
1 | CTAACTAGGTCATTGACAGGACAGTGAATAGTAA | 2.61 | 4.49 | 4.43 | 2.41 | 2.33 | 2.85 | 0.816 | 1.14
2 | TCTCGGAGGCCACGAAAGGTCAGAGCTCGACATC | 4.92 | 4.88 | 5.06 | 0.746 | 4.3 | 4.02 | 0.552 | 0.735
3 | CATACAGGGTCAGATAGGCCAGAGTAGGGACGGC | 2.99 | 4.18 | 4.16 | 1.83 | 3.75 | 2.81 | 0.777 | 1.47
4 | CATACAGGGTCAGCTAGGCCACAGTAGGGACGGC | 3.58 | 4.56 | 4.98 | 1.69 | 4.55 | 3.28 | 1.02 | 1.89
5 | ATCGAAAGGTCGACGAGGTGCGTATACACCGTTT | 2.58 | 3.76 | 3.9 | 0.716 | 4 | 2.46 | -0.328 | 0.77
6 | CTACCAAGGTGAACAAGGTCGCTGATTACTATTC | 2.04 | 1.88 | 1.55 | 0.77 | 1.8 | 3.28 | 1.81 | 1.27
7 | CCTACTGGGCCAAAGGGCATTGATTCCAATGCTC | 1.16 | 1.06 | 0.727 | -0.785 | 0.895 | 0.159 | -0.934 | -0.17
8 | CCTCGGAGGACAAAAGGAGGTCAGAGCTGCCAGA | 3.07 | 3.24 | 2.75 | 0.256 | 1.82 | 2.5 | 0.878 | 1.23
9 | CGTCCAAGGTCAATGCTAGGTAAGTGAAAGCATT | 3.93 | 5.7 | 6.12 | 3.33 | 4.48 | 3.84 | 2 | 2.06
10 | TCATATAGGTAATACAGGTGAAAGCCGGCATCTA | 0.482 | 0.795 | 0.815 | 1.69 | 1.55 | 1.14 | 0.273 | 0.67
11 | GCCCGGAGGACAAGGTCAGAGCTTTGTCCGTAGA | 3.19 | 2.99 | 3.62 | 0.344 | 2.04 | 2.92 | 1.67 | 0.864
12 | CCGAGTAGGTCATGGGGCATTCAGGCAACGGTGA | 3.25 | 4.34 | 4.44 | 0.881 | 3.87 | 2.45 | 0.499 | 0.642
13 | ATCGACAGGTCGAAGGTGAGTATACCCACCCGAA | 0.661 | 1.8 | 1.51 | -0.283 | 2.37 | 0.716 | -0.432 | -0.198
14 | TGATTGAGGTTATAAGATCAGGGAACGTTGCAAA | 0.293 | 1.55 | 1.13 | 0.404 | 2.06 | 1.68 | 0.31 | 0.65
15 | GCGGCTGGGGCATCAGCAGGTTACCATAACTTAA | 1.16 | 0.705 | 0.632 | -0.632 | 0.166 | 1.01 | -0.483 | -0.207
16 | CCTGCGAGGTCAATGGTCAGCTAAAGCAGCTCGC | 4.2 | 6.01 | 5.99 | 4.37 | 5.95 | 3.8 | 2.37 | 3.63
17 | AATACAGGGTTACTAGGCCAGAGTAGGTACGAAT | 0.925 | 1.24 | 0.893 | 0.264 | 1.57 | 1.07 | 0.206 | 0.675
18 | AGAATGAGGTTACCAAAAATCAGGGAAACGCTTG | 0.769 | 1.84 | 1.53 | 1.07 | 2.47 | 2.57 | 1.03 | 0.541
19 | GTACCAAGGTGCATAGGTCGTTGATGAGTAGGCG | 0.393 | 0.769 | 0.407 | 0.546 | 1.3 | 0.111 | -0.427 | 0.968

Row | Sequence | PBM binding z-score [1] | PBM binding z-score [2] | PBM binding z-score [3] | PBM binding z-score [4] | PBM binding z-score [5] | PBM binding z-score [6] | PBM binding z-score [7] | PBM binding z-score [8]
20 | AGTCAAAGTTCAGGACGAGGTTACGTAAAGCACG | 3.96 | 5.81 | 5.25 | 3.2 | 4.19 | 3.92 | 1.81 | 3.15
21 | AGAACGAGGGCACGCTGAGATGATAGCAGAGTAG | 1.2 | 1.91 | 2.21 | 1.8 | 1.41 | 1.48 | -0.0737 | 0.452
22 | AGTCAAAGTTCATCTAGGTAATGTAAGATATGCT | 3.87 | 5.56 | 6.17 | 4.52 | 4.6 | 2.92 | 0.21 | 5.21
23 | TCTGCTAGGTCAACGATGGGCAGCTAATCTGCTA | 2.74 | 3.94 | 5.25 | 0.549 | 2.44 | 2.63 | 0.424 | -0.398
24 | CCTCGGAGGACAACAGGTGGTCAGAGCTGCCAGA | 0.83 | 0.693 | 1.32 | -0.142 | -0.432 | 0.397 | -0.269 | -0.187
25 | CCTAGTTGGTCAGGAGGGCACACACCGGATATGA | 1.73 | 1.52 | 1.53 | -0.604 | 0.657 | 0.623 | 0.029 | 0.549
26 | CCTACTGGGCCAAAGGTCATTGTTTCCAATGCTC | 4.48 | 5.41 | 3.97 | 1.26 | 5.82 | 3.29 | 0.832 | 2.26
27 | ATATGTAGGTTAAGGGTCATCCAGGTTGGTTCGC | 4.18 | 5.45 | 4.39 | 1.99 | 6.92 | 3.69 | 1.82 | 3.82
28 | GCTATTAGTGGAAAGGGCAACCGAATGATTCTCG | 1.77 | 1.05 | 1.12 | 0.693 | 0.775 | 0.344 | -0.457 | -0.143
29 | CAAACTAGGTCACCGGAAGGCCAAAGTCCGCATG | 3.78 | 5.9 | 5.62 | 1.55 | 3.59 | 3.53 | 1.43 | 0.943
30 | TAGCCTAGGTCATGGACCAGTATACCACGCGAAC | 2.8 | 4.03 | 4.21 | 0.316 | 3.56 | 3.18 | 1.13 | 0.57
31 | ATATGGAGGTTATCGGGTCATTCAGTTTGCGCAT | 3.56 | 4.27 | 3.28 | 2.19 | 4.9 | 3.71 | 3 | 4.69
32 | GCTATTAGTCGAAAGGGCAACCGAATGATTCTCG | 2.08 | 1.09 | 1.5 | 0.643 | 0.86 | 0.548 | -0.36 | 0.289
33 | ACAGACAGGTGATGAAGCTAACTCAGGCTATCAT | -0.226 | 0.175 | 0.281 | -0.327 | 0.256 | 0.425 | -0.032 | -0.132
34 | CGTCCAAGGTCAAGGTCAGTCAAAGAGACTCGAA | 5.15 | 6.95 | 7.59 | 4.09 | 6.7 | 4.16 | 3.61 | 3.55
35 | ACTAGCAGGCCAAGTTTGGATCACTCAAACAAAG | -0.0539 | -0.0446 | 0.341 | -0.14 | -0.454 | -0.0937 | -0.67 | -0.0821
36 | CTAACTAGGTCAAGGACAGTGAATCTCCGCACGC | 3.16 | 3.64 | 4.21 | 1.34 | 2.64 | 3.08 | 2.01 | 0.398
37 | CTTAGCAGGCCAGGGTCACTCAAGCATTTCGCTT | 2.87 | 2.99 | 2.53 | 0.934 | 3.39 | 2.93 | 1.32 | 1.28
38 | TCTTGTAGATCAAGCAGGTAAAGAAAGCCTGAGT | -0.462 | -0.262 | -0.32 | 0.476 | -0.157 | 0.095 | -0.499 | -0.555

Row | Sequence | PBM binding z-score [1] | PBM binding z-score [2] | PBM binding z-score [3] | PBM binding z-score [4] | PBM binding z-score [5] | PBM binding z-score [6] | PBM binding z-score [7] | PBM binding z-score [8]
39 | GCTAGCAGGCCAGTTGGGTCACTCAATGACGGGC | 1.76 | 0.797 | 0.963 | -1.01 | 0.522 | 1.45 | 0.0151 | -0.361
40 | CCTAGCAGACCAGGGTCACTCAAGCATTTCGCTT | 2.68 | 2.86 | 1.84 | 0.63 | 3.24 | 2.75 | 0.798 | 1.37
41 | TAGCCTAGGTCAGATCGGGCCAGGATACGCTATA | 1.88 | 2.77 | 3.35 | -0.775 | 1.45 | 4.2 | 0.225 | -0.433
42 | CCTAATGGGCCAAAAAGGTCATTGATGCCGATAA | 4.33 | 4.34 | 4.05 | 1.29 | 4.45 | 3.03 | 0.29 | 2.59
43 | GCTAGTTGGCCAGTAAAAGGTCACACACCGGTCG | 5.19 | 5.15 | 4.08 | 0.252 | 5.46 | 3.55 | 1.33 | 1.49
44 | CCGACTGGGGCAAGGTTACCACAACGCACAGCCA | 1.53 | 1.13 | 1.45 | -0.491 | 1.12 | 1.31 | 0.612 | -0.211
45 | TAGCCTAGGTCATTGCGCCAGTATAGTACGCATC | 2.53 | 3.8 | 3.99 | 1.74 | 3 | 2.8 | 1.07 | 1.54
46 | CAAACTAGATCACCGGAAGGTCAAAGTCCGCATG | 4.03 | 4.08 | 2.88 | 0.674 | 3.47 | 2.76 | 1.06 | 2.12
47 | ATCTCTAGGTAAAGTTCAGTGTAAGATCGATAGA | 2.72 | 2.02 | 2.42 | 1.71 | 1.19 | 1.65 | 0.624 | 2.46
48 | CCTACTGGGCCACGAAAGGTCATTGCTTCAGTGA | 4.75 | 4.81 | 4.35 | 0.871 | 4.81 | 3.73 | 0.827 | 2.61
49 | AGAACGAGGGCACGCTGATTTGATAGCAGAGTAG | 1.14 | 1.65 | 1.92 | 1.63 | 1.38 | 1.65 | -0.138 | 0.667
50 | GCTTACGGGTCAAAGGTAATAGCATGAATAGAAT | 2.5 | 5.3 | 4.22 | 1.97 | 6.87 | 3.07 | -0.169 | 1.06
51 | GCAACGAGGGCAAAGTTGATAGCATCTGTCGACG | 0.991 | 1.89 | 1.57 | 2.62 | 1.81 | 1.19 | -0.191 | 1.21
52 | TAGCCTATGTCATGCGGGCCAGTATAGTGTCGGC | -0.116 | -0.1 | -0.059 | -0.904 | 0.0276 | -0.313 | -0.992 | -0.661
53 | CCTACTGGGCCACCAAAGGTCATTGATTCAGTGA | 4.49 | 4.61 | 4.52 | 0.43 | 5.36 | 3.67 | 0.763 | 2.66
54 | CGAACTAGGTCACTGACAGGACAGTGAATAGTAA | 3.15 | 4.78 | 4.99 | 1.48 | 2.88 | 2.81 | 0.889 | 0.448
55 | CGTCCAAGGTCCAAGGTCAGTGAAGAGATGACGG | 3.34 | 2.9 | 3.28 | 1.38 | 2.23 | 2.99 | 1.89 | 1.73
56 | CCAGAAAGGTGAGAAGGTAACTCAGCCTCGATTA | 1.43 | 2.36 | 1.91 | 0.256 | 1.53 | 0.725 | 0.0189 | -0.238
